# Measured values: PMC7862700, “An all-to-all approach to the identification of sequence-specific readers for epigenetic DNA modifications on cytosine”
# What was measured:
# Assay in all cases: DAPPL (digital affinity profiling via proximity ligation, sequencing); 10 mM Tris-HCl pH 7.5, 50 mM NaCl, 1 mM DTT, 4% glycerol, room temperature, 30 min; GST-TFs on glutathione beads, 16-mer random dsDNA library, 0.1% formaldehyde crosslink after washing; high values mean tight binding
# FLI1 = target: T1, FLI1 (Homo sapiens, UniProt Q01543 1-452); conditions: protein: recombinant; tags: N-terminal GST; dsDNA, one strand shown
# T1 sequence: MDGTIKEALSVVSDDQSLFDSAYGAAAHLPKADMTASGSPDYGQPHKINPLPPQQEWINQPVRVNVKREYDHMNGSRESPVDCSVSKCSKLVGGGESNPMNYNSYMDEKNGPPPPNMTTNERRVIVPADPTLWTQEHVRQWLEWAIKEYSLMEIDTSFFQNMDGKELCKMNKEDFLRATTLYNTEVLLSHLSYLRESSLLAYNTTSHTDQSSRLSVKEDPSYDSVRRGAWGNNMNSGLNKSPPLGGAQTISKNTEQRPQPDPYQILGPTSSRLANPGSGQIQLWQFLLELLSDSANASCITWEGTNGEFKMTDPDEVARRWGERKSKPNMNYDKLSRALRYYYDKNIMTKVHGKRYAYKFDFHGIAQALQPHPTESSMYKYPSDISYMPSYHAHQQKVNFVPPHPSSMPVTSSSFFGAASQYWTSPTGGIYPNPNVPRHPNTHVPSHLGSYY
# In short: (§1)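 In yeast, human transcription factors were expressed with a GST fusion, then pulled down on glutathione beads and given DNA barcodes. Pooled with a tag-only sample, they were exposed to 200 nmole of a 16-mer random double-stranded DNA library (Tris/NaCl/DTT/glycerol buffer, room temperature, 30 min), washed, crosslinked with 0.1% formaldehyde, proximity-ligated using BsaI/T4 ligase for 1 h at 37 °C, PCR-amplified and read on an Illumina NextSeq500. Each hexamer's frequency of reads for a factor, divided by the matching frequency for the tag-only sample, gives the binding signal.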
# ELK1 = target: T2, ELK1 (Homo sapiens, UniProt P19419 1-428); conditions: protein: recombinant; tags: N-terminal GST; dsDNA, one strand shown
# T2 sequence: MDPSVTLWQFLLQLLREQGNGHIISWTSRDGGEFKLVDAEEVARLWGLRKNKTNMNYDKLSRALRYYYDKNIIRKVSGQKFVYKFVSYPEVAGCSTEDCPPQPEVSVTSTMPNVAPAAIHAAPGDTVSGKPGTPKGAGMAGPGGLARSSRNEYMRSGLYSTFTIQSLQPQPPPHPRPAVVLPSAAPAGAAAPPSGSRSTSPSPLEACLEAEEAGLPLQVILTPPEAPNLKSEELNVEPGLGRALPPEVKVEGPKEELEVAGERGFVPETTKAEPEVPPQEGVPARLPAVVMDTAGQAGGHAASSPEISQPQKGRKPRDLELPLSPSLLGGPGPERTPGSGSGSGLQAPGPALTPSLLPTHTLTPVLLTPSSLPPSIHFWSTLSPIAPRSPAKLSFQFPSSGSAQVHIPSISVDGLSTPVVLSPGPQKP
# In short: as §1
# GABPA = target: T3, GABPA (Homo sapiens, UniProt Q06546 1-454); conditions: protein: recombinant; tags: N-terminal GST; dsDNA, one strand shown
# T3 sequence: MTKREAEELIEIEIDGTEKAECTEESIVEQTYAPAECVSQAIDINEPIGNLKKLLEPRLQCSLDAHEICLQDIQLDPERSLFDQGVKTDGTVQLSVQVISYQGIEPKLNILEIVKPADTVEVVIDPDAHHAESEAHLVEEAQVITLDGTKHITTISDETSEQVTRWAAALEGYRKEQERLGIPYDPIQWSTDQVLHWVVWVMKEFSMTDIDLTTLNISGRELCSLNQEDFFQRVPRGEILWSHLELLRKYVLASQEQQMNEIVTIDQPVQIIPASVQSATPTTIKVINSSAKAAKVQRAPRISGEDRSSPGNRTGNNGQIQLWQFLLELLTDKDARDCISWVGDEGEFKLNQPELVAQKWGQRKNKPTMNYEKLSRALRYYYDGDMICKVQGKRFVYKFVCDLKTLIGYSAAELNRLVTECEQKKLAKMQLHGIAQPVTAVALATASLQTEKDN
# In short: as §1
# ERG = target: T4, ERG (Homo sapiens, UniProt P11308 1-479); conditions: protein: recombinant; tags: N-terminal GST; dsDNA, one strand shown
# T4 sequence: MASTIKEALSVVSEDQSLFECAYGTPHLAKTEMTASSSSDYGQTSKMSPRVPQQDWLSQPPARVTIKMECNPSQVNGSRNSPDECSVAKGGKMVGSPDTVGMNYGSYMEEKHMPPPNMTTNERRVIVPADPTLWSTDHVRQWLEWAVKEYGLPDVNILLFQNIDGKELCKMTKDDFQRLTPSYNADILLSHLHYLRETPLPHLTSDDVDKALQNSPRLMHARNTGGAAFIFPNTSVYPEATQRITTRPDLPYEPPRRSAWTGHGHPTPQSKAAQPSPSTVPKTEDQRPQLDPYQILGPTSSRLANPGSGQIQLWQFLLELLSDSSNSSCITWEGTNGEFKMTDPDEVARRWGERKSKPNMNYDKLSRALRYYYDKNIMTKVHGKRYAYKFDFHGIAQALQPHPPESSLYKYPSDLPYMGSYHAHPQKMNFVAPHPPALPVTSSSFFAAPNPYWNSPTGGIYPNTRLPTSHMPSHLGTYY
# In short: as §1
# ELF1 = ELF1 (Homo sapiens, UniProt P32519 1-619); conditions: protein: recombinant; tags: N-terminal GST; dsDNA, one strand shown
# In short: as §1
# EHF = target: T5, EHF (Homo sapiens, UniProt Q9NZC4 1-300); conditions: protein: recombinant; tags: N-terminal GST; dsDNA, one strand shown
# T5 sequence: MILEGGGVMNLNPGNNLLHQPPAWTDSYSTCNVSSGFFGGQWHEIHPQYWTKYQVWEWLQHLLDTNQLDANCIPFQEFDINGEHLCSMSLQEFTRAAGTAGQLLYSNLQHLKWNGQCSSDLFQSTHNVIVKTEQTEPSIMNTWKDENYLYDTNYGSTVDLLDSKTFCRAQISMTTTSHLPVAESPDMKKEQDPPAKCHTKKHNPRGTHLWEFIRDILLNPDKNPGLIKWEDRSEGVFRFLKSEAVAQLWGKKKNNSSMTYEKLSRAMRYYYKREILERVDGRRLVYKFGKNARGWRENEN
# In short: as §1
# SPI1 = SPI1 (Homo sapiens, UniProt P17947 1-270); conditions: protein: recombinant; tags: N-terminal GST; dsDNA, one strand shown
# In short: as §1
# SPIB = SPIB (Homo sapiens, UniProt Q01892 1-262); conditions: protein: recombinant; tags: N-terminal GST; dsDNA, one strand shown
# In short: as §1
# ELK3 = target: T6, ELK3 (Homo sapiens, UniProt P41970 1-407); conditions: protein: recombinant; tags: N-terminal GST; dsDNA, one strand shown
# T6 sequence: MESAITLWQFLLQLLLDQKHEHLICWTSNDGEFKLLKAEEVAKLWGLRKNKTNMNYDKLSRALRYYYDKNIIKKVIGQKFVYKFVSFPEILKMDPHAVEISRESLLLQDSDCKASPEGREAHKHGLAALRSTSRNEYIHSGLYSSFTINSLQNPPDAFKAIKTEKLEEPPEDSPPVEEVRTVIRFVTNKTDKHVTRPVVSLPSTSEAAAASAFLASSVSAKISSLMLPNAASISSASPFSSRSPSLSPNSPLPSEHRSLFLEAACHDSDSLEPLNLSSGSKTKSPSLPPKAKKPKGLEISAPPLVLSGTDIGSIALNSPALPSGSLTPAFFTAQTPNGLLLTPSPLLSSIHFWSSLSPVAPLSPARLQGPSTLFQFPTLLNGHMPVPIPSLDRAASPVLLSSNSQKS
# In short: as §1
# FEV = target: T7, FEV (Homo sapiens, UniProt Q99581 1-238); conditions: protein: recombinant; tags: N-terminal GST; dsDNA, one strand shown
# T7 sequence: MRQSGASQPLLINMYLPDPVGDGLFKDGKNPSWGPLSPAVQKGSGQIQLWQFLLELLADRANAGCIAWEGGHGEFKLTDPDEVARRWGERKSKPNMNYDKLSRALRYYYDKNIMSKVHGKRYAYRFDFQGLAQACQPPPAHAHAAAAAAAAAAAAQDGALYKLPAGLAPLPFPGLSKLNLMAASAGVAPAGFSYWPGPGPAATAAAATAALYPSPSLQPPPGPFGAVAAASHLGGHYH
# In short: as §1
# ETV5 = ETV5 (Homo sapiens, UniProt P41161 1-510); conditions: protein: recombinant; tags: N-terminal GST; dsDNA, one strand shown
# In short: as §1
# HSF1 = HSF1 (Homo sapiens, UniProt Q00613 1-529); conditions: protein: recombinant; tags: N-terminal GST; chain copies: 3; dsDNA, one strand shown
# In short: as §1
# SPIC = target: T8, SPIC (Homo sapiens, UniProt Q8N5J4 1-248); conditions: protein: recombinant; tags: N-terminal GST; dsDNA, one strand shown
# T8 sequence: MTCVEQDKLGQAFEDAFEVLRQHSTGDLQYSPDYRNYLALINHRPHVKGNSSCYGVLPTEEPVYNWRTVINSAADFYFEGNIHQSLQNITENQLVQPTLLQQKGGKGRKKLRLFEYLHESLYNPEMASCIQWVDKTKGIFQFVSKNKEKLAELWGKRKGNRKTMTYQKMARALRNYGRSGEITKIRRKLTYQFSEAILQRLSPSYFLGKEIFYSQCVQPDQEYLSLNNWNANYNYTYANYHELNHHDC
# In short: as §1
# ELF4 = ELF4 (Homo sapiens, UniProt Q99607 1-663); conditions: protein: recombinant; tags: N-terminal GST; dsDNA, one strand shown
# In short: as §1
# ELK4 = target: T9, ELK4 (Homo sapiens, UniProt P28324-2 1-405); conditions: protein: recombinant; tags: N-terminal GST; dsDNA, one strand shown
# T9 sequence: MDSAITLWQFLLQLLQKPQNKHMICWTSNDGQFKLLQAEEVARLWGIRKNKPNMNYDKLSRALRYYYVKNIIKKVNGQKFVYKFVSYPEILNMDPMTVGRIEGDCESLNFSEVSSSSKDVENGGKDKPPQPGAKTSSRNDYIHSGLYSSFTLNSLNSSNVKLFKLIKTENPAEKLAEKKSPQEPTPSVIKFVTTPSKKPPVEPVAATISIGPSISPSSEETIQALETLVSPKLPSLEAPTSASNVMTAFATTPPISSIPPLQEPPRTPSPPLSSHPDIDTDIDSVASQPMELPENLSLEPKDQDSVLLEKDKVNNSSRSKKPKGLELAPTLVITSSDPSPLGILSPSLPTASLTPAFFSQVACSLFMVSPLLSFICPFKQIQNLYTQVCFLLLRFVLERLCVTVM
# In short: as §1
# ETV2 = target: T10, ETV2 (Homo sapiens, UniProt O00321 1-342); conditions: protein: recombinant; tags: N-terminal GST; dsDNA, one strand shown
# T10 sequence: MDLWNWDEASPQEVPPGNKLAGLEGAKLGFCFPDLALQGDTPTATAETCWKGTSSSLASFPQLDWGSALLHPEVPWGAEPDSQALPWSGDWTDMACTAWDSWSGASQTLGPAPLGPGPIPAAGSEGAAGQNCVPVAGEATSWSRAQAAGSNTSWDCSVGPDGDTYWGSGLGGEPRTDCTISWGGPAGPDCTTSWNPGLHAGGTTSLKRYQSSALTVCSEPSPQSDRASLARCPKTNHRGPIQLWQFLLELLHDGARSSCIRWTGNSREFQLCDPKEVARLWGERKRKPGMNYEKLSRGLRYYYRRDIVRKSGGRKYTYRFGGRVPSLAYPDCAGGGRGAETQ
# In short: as §1
# ELF3 = target: T11, ELF3 (Homo sapiens, UniProt P78545 1-371); conditions: protein: recombinant; tags: N-terminal GST; dsDNA, one strand shown
# T11 sequence: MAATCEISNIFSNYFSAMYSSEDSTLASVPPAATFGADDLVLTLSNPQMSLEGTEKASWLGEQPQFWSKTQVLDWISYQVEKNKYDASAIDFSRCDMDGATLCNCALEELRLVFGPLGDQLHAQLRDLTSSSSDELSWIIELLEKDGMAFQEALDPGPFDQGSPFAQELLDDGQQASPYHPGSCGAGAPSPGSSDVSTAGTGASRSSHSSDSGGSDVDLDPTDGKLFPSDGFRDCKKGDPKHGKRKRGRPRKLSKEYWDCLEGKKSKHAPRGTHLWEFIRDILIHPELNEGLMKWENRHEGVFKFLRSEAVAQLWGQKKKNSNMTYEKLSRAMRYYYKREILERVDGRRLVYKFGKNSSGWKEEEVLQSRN
# In short: as §1
# CRX = CRX (Homo sapiens, UniProt O43186 1-299); conditions: protein: recombinant; tags: N-terminal GST; dsDNA, one strand shown
# In short: as §1
# ETV1 = ETV1 (Homo sapiens, UniProt P50549 1-477); conditions: protein: recombinant; tags: N-terminal GST; dsDNA, one strand shown
# In short: as §1
# ELF1, sequence (P32519 whole entry): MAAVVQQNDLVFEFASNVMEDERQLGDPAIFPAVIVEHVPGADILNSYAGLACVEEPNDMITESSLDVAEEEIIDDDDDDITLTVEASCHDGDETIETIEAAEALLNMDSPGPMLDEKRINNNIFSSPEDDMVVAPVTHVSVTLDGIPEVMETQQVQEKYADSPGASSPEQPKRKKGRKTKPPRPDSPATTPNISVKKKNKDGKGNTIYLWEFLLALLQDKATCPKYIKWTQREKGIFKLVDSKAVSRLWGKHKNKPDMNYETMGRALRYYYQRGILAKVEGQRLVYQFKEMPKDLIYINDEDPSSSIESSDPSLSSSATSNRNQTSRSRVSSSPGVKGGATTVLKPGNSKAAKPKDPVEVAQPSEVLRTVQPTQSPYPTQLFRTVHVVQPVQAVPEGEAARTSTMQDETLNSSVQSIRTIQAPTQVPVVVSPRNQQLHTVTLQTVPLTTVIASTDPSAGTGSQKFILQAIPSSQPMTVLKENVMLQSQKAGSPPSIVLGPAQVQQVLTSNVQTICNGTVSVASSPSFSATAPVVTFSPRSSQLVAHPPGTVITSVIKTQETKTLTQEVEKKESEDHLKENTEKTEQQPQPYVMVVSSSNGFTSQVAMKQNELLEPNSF
# SPIB, sequence (Q01892 whole entry): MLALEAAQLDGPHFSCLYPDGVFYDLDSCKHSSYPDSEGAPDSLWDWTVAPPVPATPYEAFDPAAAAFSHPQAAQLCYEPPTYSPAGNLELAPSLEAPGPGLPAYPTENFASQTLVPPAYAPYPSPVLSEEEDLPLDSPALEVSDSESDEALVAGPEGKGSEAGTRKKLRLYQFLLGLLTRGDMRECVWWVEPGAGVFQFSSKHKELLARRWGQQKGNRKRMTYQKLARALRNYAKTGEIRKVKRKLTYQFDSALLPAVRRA
# CRX, sequence (O43186 whole entry): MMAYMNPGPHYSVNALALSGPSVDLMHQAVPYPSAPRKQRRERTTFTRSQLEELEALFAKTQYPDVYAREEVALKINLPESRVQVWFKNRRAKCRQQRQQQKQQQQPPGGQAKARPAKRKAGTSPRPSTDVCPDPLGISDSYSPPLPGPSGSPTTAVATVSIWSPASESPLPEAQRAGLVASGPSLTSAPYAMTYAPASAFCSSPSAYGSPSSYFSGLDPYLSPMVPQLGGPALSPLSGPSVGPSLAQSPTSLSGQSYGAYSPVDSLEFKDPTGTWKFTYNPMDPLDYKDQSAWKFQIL
# HSF1, sequence (Q00613 whole entry): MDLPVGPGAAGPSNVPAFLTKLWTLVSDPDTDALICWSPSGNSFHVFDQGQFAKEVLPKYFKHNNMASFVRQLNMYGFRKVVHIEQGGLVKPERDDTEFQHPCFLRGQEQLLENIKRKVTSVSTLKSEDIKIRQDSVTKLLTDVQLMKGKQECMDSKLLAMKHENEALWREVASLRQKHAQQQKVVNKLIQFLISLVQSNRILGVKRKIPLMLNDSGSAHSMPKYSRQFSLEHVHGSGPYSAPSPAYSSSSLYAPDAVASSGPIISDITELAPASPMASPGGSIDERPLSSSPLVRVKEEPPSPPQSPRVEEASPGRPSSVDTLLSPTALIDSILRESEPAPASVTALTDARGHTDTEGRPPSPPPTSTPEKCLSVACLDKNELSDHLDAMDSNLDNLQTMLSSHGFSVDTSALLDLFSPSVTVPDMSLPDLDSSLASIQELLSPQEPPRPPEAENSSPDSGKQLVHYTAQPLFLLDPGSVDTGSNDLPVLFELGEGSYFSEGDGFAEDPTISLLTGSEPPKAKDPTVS
# ETV1, sequence (P50549 whole entry): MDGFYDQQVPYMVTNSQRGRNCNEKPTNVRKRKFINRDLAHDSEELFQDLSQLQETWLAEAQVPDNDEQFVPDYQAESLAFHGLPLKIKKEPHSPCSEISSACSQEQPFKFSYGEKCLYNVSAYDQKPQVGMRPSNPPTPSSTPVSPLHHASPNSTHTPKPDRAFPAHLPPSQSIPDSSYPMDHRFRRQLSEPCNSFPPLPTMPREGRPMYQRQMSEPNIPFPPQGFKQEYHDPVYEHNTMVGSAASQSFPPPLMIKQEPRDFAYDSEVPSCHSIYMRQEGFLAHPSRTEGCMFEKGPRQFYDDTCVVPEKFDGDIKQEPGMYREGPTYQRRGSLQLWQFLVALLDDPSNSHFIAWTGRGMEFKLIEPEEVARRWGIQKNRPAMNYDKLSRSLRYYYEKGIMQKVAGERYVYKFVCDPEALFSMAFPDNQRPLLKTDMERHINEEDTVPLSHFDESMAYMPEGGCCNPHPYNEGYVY
# ETV5, sequence (P41161 whole entry): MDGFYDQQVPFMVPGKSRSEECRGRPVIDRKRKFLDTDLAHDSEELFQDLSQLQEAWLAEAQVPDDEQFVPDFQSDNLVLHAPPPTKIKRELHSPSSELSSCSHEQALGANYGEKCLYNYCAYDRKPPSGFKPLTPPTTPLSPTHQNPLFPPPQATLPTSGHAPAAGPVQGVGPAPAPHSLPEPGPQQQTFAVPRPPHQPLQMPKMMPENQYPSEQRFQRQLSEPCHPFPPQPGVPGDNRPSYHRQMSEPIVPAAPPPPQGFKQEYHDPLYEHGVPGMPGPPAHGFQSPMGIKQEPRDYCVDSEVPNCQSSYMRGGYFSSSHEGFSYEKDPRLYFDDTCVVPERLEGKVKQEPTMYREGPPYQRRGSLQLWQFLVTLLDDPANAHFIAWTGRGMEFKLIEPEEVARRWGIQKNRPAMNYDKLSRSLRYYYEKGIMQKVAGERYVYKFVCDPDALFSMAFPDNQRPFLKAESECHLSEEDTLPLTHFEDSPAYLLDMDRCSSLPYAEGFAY
# ELF4, sequence (Q99607 whole entry): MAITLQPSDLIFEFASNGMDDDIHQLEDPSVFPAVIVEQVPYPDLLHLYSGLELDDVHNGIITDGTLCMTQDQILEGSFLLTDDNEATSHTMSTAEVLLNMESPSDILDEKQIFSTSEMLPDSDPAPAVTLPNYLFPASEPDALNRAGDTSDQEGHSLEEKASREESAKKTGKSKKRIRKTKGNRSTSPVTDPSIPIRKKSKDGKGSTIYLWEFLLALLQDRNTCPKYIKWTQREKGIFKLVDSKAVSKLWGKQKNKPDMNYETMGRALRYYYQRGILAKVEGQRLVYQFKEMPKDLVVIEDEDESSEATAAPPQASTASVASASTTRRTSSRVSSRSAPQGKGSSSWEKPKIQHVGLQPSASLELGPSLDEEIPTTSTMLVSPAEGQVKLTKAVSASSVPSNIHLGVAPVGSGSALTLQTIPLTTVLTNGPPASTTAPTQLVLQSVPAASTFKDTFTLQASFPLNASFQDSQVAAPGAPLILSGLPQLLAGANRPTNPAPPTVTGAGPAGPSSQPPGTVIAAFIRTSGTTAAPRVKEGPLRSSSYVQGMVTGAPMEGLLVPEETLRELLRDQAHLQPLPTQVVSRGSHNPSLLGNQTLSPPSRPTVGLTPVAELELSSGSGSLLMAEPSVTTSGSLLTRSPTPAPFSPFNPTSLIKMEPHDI
sequence,measurement,setting,value
TTTGCA,binding signal,FLI1,"1.27 fold enrichment (6-mer frequency, TF over GST control)"
same,binding signal,ELK1,"1.33 fold enrichment (6-mer frequency, TF over GST control)"
same,binding signal,GABPA,"1.34 fold enrichment (6-mer frequency, TF over GST control)"
same,binding signal,ERG,"1.29 fold enrichment (6-mer frequency, TF over GST control)"
same,binding signal,ELF1,"1.32 fold enrichment (6-mer frequency, TF over GST control)"
same,binding signal,EHF,"1.19 fold enrichment (6-mer frequency, TF over GST control)"
same,binding signal,SPI1,"1.22 fold enrichment (6-mer frequency, TF over GST control)"
same,binding signal,SPIB,"1.29 fold enrichment (6-mer frequency, TF over GST control)"
same,binding signal,ELK3,"1.32 fold enrichment (6-mer frequency, TF over GST control)"
same,binding signal,FEV,"1.18 fold enrichment (6-mer frequency, TF over GST control)"
same,binding signal,ETV5,"1.22 fold enrichment (6-mer frequency, TF over GST control)"
same,binding signal,HSF1,"1.26 fold enrichment (6-mer frequency, TF over GST control)"
same,binding signal,SPIC,"1.23 fold enrichment (6-mer frequency, TF over GST control)"
same,binding signal,ELF4,"1.29 fold enrichment (6-mer frequency, TF over GST control)"
same,binding signal,ELK4,"1.3 fold enrichment (6-mer frequency, TF over GST control)"
same,binding signal,ETV2,"1.24 fold enrichment (6-mer frequency, TF over GST control)"
same,binding signal,ELF3,"1.28 fold enrichment (6-mer frequency, TF over GST control)"
same,binding signal,CRX,"1.48 fold enrichment (6-mer frequency, TF over GST control)"
same,binding signal,ETV1,"1.29 fold enrichment (6-mer frequency, TF over GST control)"
